# Measurements as given in paper PMC7862700, “An all-to-all approach to the identification of sequence-specific readers for epigenetic DNA modifications on cytosine”.
# Assays:
# Test in all cases: DAPPL (digital affinity profiling via proximity ligation, sequencing); 10 mM Tris-HCl pH 7.5, 50 mM NaCl, 1 mM DTT, 4% glycerol, room temperature, 30 min; GST-TFs on glutathione beads, 16-mer random dsDNA library, 0.1% formaldehyde crosslink after washing; high values mean tight binding
# FEV = target: T1, FEV (Homo sapiens, UniProt Q99581 1-238); settings: protein: recombinant; tags: N-terminal GST; dsDNA, one strand shown
# T1 sequence: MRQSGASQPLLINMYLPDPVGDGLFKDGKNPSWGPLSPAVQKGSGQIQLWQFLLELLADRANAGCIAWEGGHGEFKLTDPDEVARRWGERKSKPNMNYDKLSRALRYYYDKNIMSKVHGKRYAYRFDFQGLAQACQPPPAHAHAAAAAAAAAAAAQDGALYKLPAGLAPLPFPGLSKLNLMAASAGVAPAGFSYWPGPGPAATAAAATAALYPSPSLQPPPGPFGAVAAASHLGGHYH
# Procedure, shortened: (§1)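 Sequencing on an Illumina NextSeq500 followed washing, crosslinking with 0.1% formaldehyde, proximity ligation (BsaI/T4 ligase, 1 h, 37 °C) and PCR amplification of pools that had been incubated for 30 min at room temperature with 200 nmole of a random double-stranded 16-mer DNA library in Tris/NaCl/DTT/glycerol buffer. Each pool held DNA-barcoded human transcription factors, expressed in yeast as GST fusions and captured on glutathione beads, plus a tag-only sample. Binding signal is a hexamer's read frequency for a factor divided by its frequency in the tag-only sample.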
# ETV5 = ETV5 (Homo sapiens, UniProt P41161 1-510); settings: protein: recombinant; tags: N-terminal GST; dsDNA, one strand shown
# Sequence of ETV5 (P41161 whole entry): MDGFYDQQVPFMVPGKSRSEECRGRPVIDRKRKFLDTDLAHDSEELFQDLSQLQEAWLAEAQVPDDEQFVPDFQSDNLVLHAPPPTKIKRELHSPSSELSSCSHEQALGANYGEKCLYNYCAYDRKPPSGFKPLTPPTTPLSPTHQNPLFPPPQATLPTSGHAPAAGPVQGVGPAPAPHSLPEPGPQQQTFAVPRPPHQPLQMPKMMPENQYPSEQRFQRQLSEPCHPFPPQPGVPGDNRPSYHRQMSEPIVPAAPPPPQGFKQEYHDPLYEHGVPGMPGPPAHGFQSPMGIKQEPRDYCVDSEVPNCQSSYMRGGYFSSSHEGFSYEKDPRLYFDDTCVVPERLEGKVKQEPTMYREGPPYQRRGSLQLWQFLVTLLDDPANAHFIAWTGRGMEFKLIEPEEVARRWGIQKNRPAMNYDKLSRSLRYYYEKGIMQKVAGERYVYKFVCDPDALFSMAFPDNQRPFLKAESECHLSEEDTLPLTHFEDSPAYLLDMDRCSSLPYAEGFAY
# Procedure, shortened: as §1
# HSF1 = HSF1 (Homo sapiens, UniProt Q00613 1-529); settings: protein: recombinant; tags: N-terminal GST; chain copies: 3; dsDNA, one strand shown
# Sequence of HSF1 (Q00613 whole entry): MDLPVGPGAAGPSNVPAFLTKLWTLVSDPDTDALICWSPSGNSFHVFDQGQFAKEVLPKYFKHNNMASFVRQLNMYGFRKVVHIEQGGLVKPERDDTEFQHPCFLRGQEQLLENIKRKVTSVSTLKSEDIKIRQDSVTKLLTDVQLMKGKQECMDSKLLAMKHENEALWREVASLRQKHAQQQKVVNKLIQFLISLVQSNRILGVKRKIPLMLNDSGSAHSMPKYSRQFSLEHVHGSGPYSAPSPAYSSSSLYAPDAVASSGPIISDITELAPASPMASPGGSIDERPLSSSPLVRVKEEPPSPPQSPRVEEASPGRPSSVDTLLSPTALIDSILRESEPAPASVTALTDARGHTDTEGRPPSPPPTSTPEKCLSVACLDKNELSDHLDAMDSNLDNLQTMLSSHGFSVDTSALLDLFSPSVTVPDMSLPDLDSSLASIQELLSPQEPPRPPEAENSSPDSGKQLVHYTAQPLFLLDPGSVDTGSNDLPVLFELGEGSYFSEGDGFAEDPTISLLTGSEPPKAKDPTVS
# Procedure, shortened: as §1
# SPIC = target: T2, SPIC (Homo sapiens, UniProt Q8N5J4 1-248); settings: protein: recombinant; tags: N-terminal GST; dsDNA, one strand shown
# T2 sequence: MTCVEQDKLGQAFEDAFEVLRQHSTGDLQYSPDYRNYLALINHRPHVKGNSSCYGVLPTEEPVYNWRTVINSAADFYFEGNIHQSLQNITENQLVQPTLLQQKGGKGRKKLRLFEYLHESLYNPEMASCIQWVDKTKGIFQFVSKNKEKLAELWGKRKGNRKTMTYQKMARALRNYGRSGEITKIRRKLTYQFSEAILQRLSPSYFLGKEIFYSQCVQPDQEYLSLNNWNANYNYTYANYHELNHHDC
# Procedure, shortened: as §1
# ELF4 = ELF4 (Homo sapiens, UniProt Q99607 1-663); settings: protein: recombinant; tags: N-terminal GST; dsDNA, one strand shown
# Sequence of ELF4 (Q99607 whole entry): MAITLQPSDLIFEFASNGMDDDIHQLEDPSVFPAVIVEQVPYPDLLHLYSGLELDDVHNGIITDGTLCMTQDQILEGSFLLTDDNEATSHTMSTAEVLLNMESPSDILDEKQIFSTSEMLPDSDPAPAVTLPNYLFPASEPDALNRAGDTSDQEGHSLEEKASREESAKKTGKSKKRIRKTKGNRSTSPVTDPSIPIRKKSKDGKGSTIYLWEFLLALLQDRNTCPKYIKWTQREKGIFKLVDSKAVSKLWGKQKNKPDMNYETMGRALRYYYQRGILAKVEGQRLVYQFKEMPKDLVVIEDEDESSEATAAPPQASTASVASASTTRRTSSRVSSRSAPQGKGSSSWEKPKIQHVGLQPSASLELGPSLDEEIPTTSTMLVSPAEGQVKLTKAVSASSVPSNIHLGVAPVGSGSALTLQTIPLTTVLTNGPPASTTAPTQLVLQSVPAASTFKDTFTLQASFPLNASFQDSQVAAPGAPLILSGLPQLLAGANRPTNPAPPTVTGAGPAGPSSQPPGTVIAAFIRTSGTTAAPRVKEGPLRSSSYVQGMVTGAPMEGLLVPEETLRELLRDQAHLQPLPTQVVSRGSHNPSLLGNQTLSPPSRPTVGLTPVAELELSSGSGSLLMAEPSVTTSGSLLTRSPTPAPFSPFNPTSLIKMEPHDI
# Procedure, shortened: as §1
# ELK4 = target: T3, ELK4 (Homo sapiens, UniProt P28324-2 1-405); settings: protein: recombinant; tags: N-terminal GST; dsDNA, one strand shown
# T3 sequence: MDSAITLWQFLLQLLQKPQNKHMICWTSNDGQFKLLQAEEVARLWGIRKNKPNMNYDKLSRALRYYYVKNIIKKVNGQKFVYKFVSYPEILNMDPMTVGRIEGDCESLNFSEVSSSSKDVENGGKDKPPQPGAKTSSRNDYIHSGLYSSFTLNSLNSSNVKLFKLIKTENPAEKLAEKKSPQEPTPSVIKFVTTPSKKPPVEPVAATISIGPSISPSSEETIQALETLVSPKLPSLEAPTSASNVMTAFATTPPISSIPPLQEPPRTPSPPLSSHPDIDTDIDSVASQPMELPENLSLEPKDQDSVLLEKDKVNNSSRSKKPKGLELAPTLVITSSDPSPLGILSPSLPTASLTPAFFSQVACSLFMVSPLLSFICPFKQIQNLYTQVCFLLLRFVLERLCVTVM
# Procedure, shortened: as §1
# ETV2 = target: T4, ETV2 (Homo sapiens, UniProt O00321 1-342); settings: protein: recombinant; tags: N-terminal GST; dsDNA, one strand shown
# T4 sequence: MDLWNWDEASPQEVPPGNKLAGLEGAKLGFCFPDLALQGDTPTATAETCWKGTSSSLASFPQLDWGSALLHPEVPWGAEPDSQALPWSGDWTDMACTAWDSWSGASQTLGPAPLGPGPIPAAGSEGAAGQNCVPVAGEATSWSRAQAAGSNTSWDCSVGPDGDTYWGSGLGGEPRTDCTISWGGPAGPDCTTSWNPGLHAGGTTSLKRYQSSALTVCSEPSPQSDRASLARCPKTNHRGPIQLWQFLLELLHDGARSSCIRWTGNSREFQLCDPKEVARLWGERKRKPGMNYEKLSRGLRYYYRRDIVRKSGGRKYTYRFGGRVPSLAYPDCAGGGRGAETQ
# Procedure, shortened: as §1
# ELF3 = target: T5, ELF3 (Homo sapiens, UniProt P78545 1-371); settings: protein: recombinant; tags: N-terminal GST; dsDNA, one strand shown
# T5 sequence: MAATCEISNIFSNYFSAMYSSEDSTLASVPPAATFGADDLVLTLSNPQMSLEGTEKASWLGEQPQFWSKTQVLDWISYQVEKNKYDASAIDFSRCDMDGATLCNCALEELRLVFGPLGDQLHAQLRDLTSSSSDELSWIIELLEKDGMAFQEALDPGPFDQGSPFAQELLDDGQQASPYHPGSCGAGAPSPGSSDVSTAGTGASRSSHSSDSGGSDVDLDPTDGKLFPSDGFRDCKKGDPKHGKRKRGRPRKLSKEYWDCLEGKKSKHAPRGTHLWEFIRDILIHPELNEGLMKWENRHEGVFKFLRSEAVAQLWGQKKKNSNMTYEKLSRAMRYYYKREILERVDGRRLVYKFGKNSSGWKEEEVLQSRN
# Procedure, shortened: as §1
# CRX = CRX (Homo sapiens, UniProt O43186 1-299); settings: protein: recombinant; tags: N-terminal GST; dsDNA, one strand shown
# Sequence of CRX (O43186 whole entry): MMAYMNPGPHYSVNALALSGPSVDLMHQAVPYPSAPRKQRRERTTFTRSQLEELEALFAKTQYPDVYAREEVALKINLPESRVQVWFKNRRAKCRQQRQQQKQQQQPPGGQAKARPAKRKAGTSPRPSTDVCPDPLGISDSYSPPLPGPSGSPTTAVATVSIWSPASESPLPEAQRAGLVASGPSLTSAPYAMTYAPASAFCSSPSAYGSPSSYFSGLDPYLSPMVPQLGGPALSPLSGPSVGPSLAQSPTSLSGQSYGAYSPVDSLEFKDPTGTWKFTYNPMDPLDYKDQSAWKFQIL
# Procedure, shortened: as §1
# ETV1 = ETV1 (Homo sapiens, UniProt P50549 1-477); settings: protein: recombinant; tags: N-terminal GST; dsDNA, one strand shown
# Sequence of ETV1 (P50549 whole entry): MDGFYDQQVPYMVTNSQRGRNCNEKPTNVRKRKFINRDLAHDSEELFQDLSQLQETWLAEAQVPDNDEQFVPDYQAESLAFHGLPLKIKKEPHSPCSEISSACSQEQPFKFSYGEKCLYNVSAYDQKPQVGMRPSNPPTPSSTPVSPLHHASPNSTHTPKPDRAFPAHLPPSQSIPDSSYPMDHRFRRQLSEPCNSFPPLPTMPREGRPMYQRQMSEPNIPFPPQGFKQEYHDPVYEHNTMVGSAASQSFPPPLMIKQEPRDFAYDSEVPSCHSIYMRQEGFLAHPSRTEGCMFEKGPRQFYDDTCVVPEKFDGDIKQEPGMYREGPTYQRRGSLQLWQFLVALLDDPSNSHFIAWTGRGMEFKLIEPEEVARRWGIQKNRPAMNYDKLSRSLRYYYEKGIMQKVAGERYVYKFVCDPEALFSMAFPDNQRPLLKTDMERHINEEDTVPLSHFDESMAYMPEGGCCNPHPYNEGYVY
# Procedure, shortened: as §1
sequence,measurement,setting,value
TTTTAC,binding signal,FEV,"1.37 fold enrichment (6-mer frequency, TF over GST control)"
same,binding signal,ETV5,"1.36 fold enrichment (6-mer frequency, TF over GST control)"
same,binding signal,HSF1,"1.37 fold enrichment (6-mer frequency, TF over GST control)"
same,binding signal,SPIC,"1.4 fold enrichment (6-mer frequency, TF over GST control)"
same,binding signal,ELF4,"1.37 fold enrichment (6-mer frequency, TF over GST control)"
same,binding signal,ELK4,"1.41 fold enrichment (6-mer frequency, TF over GST control)"
same,binding signal,ETV2,"1.37 fold enrichment (6-mer frequency, TF over GST control)"
same,binding signal,ELF3,"1.4 fold enrichment (6-mer frequency, TF over GST control)"
same,binding signal,CRX,"1.51 fold enrichment (6-mer frequency, TF over GST control)"
same,binding signal,ETV1,"1.46 fold enrichment (6-mer frequency, TF over GST control)"
